# From PubChem
# Sampled rows, rich in hits. Any-hit rate of the full collection: about 0.58%.
# GRP78 ERSR act: ER stress response induction in glioma; U87-MG GRP78 promoter luciferase reporter, 16 h; Potency, µM, for inactives: top-dose activation, hits mostly activators; hit rate 0.02% among 420,000; AID 602332; further: potency means the concentration at half of the fitted maximal effect; series mostly up to about 76 µM; % of control where 0% means no effect; nearly all actives have a fitted effect of over 35% in size
#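 ERSR induction read as luciferase luminescence (Bright-Glo, 10 min at room temperature) in stably transfected human U87-MG glioma cells exposed to compounds for 16 h, using GRP78 as sensor.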
# Six1-Eya2 blk: Six1/Eya2 interaction inhibition | Q15475+O00167 | AlphaScreen GST-Six1/His-Eya2 binding, biochemical; active compounds read low | activity change, % (no concentration beside the values) | hit rate 0.56% among 360,000; in the data active means activity change below about -65%; inconclusive means mostly about -30% to -63%; further: on the % scale 0 is the no-effect control and ±100 the full control effect
# Target sequence (O00167 whole entry, looked up): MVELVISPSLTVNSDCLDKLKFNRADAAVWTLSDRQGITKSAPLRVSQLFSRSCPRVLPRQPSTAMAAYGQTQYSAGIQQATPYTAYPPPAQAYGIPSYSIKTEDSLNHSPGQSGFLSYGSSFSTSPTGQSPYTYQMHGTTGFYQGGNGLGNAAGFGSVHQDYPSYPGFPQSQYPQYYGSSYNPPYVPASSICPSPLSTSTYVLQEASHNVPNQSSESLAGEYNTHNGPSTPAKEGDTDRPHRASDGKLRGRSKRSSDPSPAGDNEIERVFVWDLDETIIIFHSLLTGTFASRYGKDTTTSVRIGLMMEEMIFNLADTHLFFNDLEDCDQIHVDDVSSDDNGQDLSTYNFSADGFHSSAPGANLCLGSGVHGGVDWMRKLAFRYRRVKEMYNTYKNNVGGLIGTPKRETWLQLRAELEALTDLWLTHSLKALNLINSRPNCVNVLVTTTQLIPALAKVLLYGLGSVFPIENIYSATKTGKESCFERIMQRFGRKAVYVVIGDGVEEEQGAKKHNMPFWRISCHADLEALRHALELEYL
# Target sequence (Q15475 whole entry, looked up): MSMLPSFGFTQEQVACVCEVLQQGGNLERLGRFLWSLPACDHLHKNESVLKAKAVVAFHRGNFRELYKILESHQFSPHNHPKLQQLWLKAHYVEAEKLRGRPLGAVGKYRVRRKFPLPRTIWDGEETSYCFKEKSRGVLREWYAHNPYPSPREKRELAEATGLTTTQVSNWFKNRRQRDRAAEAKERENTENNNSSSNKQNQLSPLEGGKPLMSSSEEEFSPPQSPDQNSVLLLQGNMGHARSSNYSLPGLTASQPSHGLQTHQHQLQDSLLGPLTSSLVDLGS
#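 AlphaScreen with GST-Six1 and His-Eya2 (5X mix: 250 nM and 500 nM), glutathione donor and nickel acceptor beads; buffer 50 mM Tris pH 8.0, 300 mM NaCl, 1 mM TCEP; 1 h at 37 C in the dark.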
# Eya2 inh: blocks the phosphatase activity of human Eya2; O00167; recombinant Eya2, OMFP fluorescence dephosphorylation (OMFP is methylfluorescein phosphate); Potency, µM (doses to about 76.9 µM), for the others: at the top dose activity, negative = inhibition, usual class: inhibitors; hit rate 0.006% among 330,000; further: potency means the concentration at half of the fitted maximal effect; on the % scale 0 is the no-effect control and ±100 the full control effect
#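 Eya2 (0.2 uM) preincubated 10 min at ambient with compound, then OMFP substrate added at 50 uM; 10 min reaction in 50 mM HEPES pH 7.5, 50 mM NaCl, 5 uM MgCl2, 0.05% BSA, 1 mM DTT. Fluorescence read at Ex 485/Em 525 nm.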
# CtBP-E1A blk: inhibitors of CtBP/E1A interaction. hit rate 0.49% among 340,000. activity change, % (concentration not given with the values). AlphaScreen GST-E1A/His-CtBP binding, 1536-well; active compounds read low; in the data active means activity change below about -65%; inconclusive means mostly about -30% to -63%; further: on the % scale 0 is the no-effect control and ±100 the full control effect
#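 GST-E1A and His-tagged CtBP (125 nM each as 5X stock) were preincubated with pin-transferred compound for 2 h at 37 °C in the dark, then glutathione donor and nickel acceptor beads were added for 1 h before AlphaScreen reading.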
# * hit, by the source's call; ? = inconclusive; · = no result shown. Unless noted, the call rests on the fitted dose curve; in most records, active means well fitted curve in the direction sought with a large enough effect; inconclusive means small, poorly fitted or top-dose-only effect, or another doubt; inactive means no such curve, though single readings can be large; an effect the other way counts as inactive or inconclusive.
SMILES,GRP78 ERSR act,Six1-Eya2 blk,Eya2 inh,CtBP-E1A blk
COc1ccc(NC(=O)COC(=O)CNS(=O)(=O)/C=C/c2ccccc2)cc1OC,-3%,6,6%,·
COc1cc(/C=N/NC(=O)CCN2CCN(Cc3ccccc3)CC2)cc(OC)c1OC,-4%,-10,9%,-4
COc1cc([N+](=O)[O-])cc(/C=N/NC(=O)c2ccc(NC(=O)c3ccc(C)cc3)cc2)c1O,?,-8,7%,?
O=C(Oc1ccc(Cl)c2cccnc12)c1cccnc1,-3%,-93*,1%,-82*
CNc1cncc(-c2cccc(NS(C)(=O)=O)c2)n1,-3%,?,·,-67*
c1ccc(-c2nc(-c3ccncc3)n[nH]2)nc1,7%,-89*,14%,-1
CCC(=O)NC(c1cccs1)c1ccc2cccnc2c1O (centres undefined),-1%,-93*,-2%,·
Oc1c(C(Nc2nccs2)c2ccc(C(F)(F)F)cc2)ccc2cccnc12 (centres undefined),1%,?,0%,?
CCOc1ccc(C(=O)OCC(=O)Nc2cccnc2Cl)cc1OCC,0%,-3,1%,-5
Cc1ccc2c(c1)CN(CCNC(=O)c1n[nH]c3c1CCCC3)CC(C)O2 (centres undefined),-3%,·,·,·
O=C(Cc1ccccc1)c1ccccn1,-2%,-78*,·,-5
Cc1nnc2sc(SCC(=O)Nc3ccc(Br)cc3)nn2c1=O,-5%,-87*,13%,15
O=C(CN1C(=O)c2ccccc2C1=O)Nc1cccc(S(=O)(=O)Nc2ccccc2Cl)c1,-5%,-68*,3%,-68*
COc1cc(C(=S)N2CCOCC2)cc(OC)c1OC(=O)c1ccc(F)cc1,-2%,6,-10%,20
COc1cccc(/C=N/NC(=O)c2cc(-c3cccn3C)n[nH]2)c1O,-1%,-90*,-6%,-90*
O=C(Oc1cccc2cccnc12)c1ccccc1,-3%,·,·,·
Cc1cc(C(=O)NNC(=S)NC(=O)/C=C/c2ccccc2Cl)n[nH]1,8%,-91*,-5%,-99*
NC(COCc1ccccc1)c1csc(Nc2ccccn2)n1 (centres undefined),7%,-89*,·,-90*
COc1cc(OC)nc(Nc2nc(C(N)c3ccccc3Cl)cs2)n1 (centres undefined),-1%,-29,·,-30
O=C(Nc1ccccc1C(=O)O)c1ccc(NC(=O)C2CC2)cc1,-10%,-81*,-5%,?
Cc1nn2c(=S)[nH]nc2[nH]c1=O,-3%,-3,3%,-22
C/C(=N\NC(=O)c1cccc2ccccc12)c1ccccn1,15%,-91*,-21%,-92*
COc1cc([N+](=O)[O-])cc(/C=N/NC(=O)C(C)Nc2cccc(C)c2)c1O (centres undefined),-5%,-21,-4%,?
COc1ccc(-n2nc(C(=O)Nc3ccc4c(c3)OCO4)c3ccccc3c2=O)cc1,-1%,-10,4%,11
CCOC(=O)[C@H](CCc1ccccc1)NC(C)C(=O)N1CC2(CC1C(=O)O)SCCS2 (some centres undefined),-4%,·,·,·
SMILES,GRP78 ERSR act,Six1-Eya2 blk,Eya2 inh,CtBP-E1A blk
C/C(=N\NC(=O)c1ccccc1Cl)c1ccccn1,-4%,-91*,-3%,·
Fc1ccc(/C=C/c2ccc3ccccc3n2)cc1,-3%,·,·,·
O=[N+]([O-])c1cc(Cl)cc(/C=N/NC(=S)Nc2ccc(S(=O)(=O)N3CCOCC3)cc2)c1O,-7%,-91*,-3%,-98*
COc1cc(OC)c(OC)cc1CN1CCCC(c2nc(C)ncc2-c2ccc(F)cc2)C1 (centres undefined),-2%,·,·,·
COc1cc2[nH]c(=S)nc(NCCC(C)C)c2cc1OC,-4%,-87*,2%,-89*
COc1ccc(CC(N)c2csc(Nc3nccc(C(F)(F)F)n3)n2)cc1 (centres undefined),-2%,-7,·,-17
Cc1ccc(S(=O)(=O)n2nc(OC(=O)c3c(-c4ccccc4Cl)noc3C)cc2N)cc1,9%,-22,8%,0
O=C(c1cnn(-c2nccc(-c3ccccc3C(F)(F)F)n2)c1C1CC1)N1CCN(CCO)CC1,-2%,·,·,·
CNCCCNC(=O)c1ccc(/C=N/O)nc1,-1%,-69*,-13%,?
Cc1ccc(S(=O)(=O)N2CCOCC2)cc1C(=O)Nc1nc(-c2ccccn2)cs1,-1%,-85*,2%,3
Cc1ccc2nc(-c3ccncc3)c(Nc3ccccc3C)n2c1,-2%,·,·,·
O=C(CSc1cccc2cccnc12)N/N=C/c1ccc(F)cc1,-2%,-67*,-1%,?
COc1cc2c(NC3CCN(C(C)C)CC3)nc(N3CCCN(C)CC3)nc2cc1OCCCN(C)C,-7%,·,·,·
